Experimental data reported in the supplement of paper PMC9694430.

System: T1, LOC_OS04G38480-cb003
T1 sequence (whole entry): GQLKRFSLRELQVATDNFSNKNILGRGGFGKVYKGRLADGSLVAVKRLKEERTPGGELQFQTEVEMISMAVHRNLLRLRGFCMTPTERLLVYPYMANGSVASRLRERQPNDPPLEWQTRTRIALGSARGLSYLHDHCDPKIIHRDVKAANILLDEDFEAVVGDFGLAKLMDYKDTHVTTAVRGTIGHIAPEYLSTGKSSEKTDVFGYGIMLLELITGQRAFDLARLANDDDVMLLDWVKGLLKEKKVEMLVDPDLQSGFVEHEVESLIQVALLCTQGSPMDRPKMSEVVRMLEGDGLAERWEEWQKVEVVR
Test: thermal shift delta Tm vs DMSO control; higher = stronger stabilization (binding)
Conditions: 12.5 µM; protein concentration 2 µM
Method in brief: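 The melting temperature shift given here is a triplicate mean, measured against protein that received only DMSO. Melting temperatures came from Boltzmann fits of differential scanning fluorimetry data on E. coli-expressed, purified rice kinase domain constructs. Each 19.5 μl well contained 2 μM kinase, 100 mM potassium phosphate pH 7.5, 150 mM NaCl, 10% glycerol, 5 × SYPRO Orange and compound in DMSO. Plates were scanned from 25°C to 95°C at 0.05°C/s.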

Row | Compound | thermal shift delta Tm [°C]
1 | O=c1[nH]c2ccc(Cl)cc2c(N[C@@H]2CN3CCC2CC3)c1-c1nc2ccccc2[nH]1 | 2.51
2 | CCN1CCN(C(=O)Cc2ccc(Nc3ncc(F)c(Nc4ccc(C(=O)Nc5ccccc5Cl)cc4)n3)cc2)CC1 [Aurora A Inhibitor I] | 3.38
3 | COc1ccc2c(c1)/C(=C/c1cnc[nH]1)C(=O)N2 | 2.32
4 | CC(C)(C)c1cc(C=C(C#N)C#N)cc(Br)c1O | -0.82
5 | Cc1ccccc1-n1c(Cn2ncc3c(N)ncnc32)nc2cccc(C)c2c1=O | -0.52
6 | COc1ccc(N(C(=O)Oc2c(C)cccc2C)c2ccnc(Nc3ccc(N4CCN(C)CC4)cc3)n2)c(OC)c1 | 1.41
7 | CC(C)(C)c1cc(C=C(C#N)C#N)cc(C(C)(C)C)c1O [Tyrphostin 9] | 1.65
8 | COc1ccc(C[C@H]2NC[C@H](O)[C@H]2OC(C)=O)cc1 [Anisomycin] | 0.22
9 | C/C(O)=C(\C#N)C(=O)Nc1cc(Br)ccc1Br | 1.9
10 | COc1cc([C@@H]2c3cc4c(cc3[C@H](O)[C@H]3COC(=O)[C@@H]23)OCO4)cc(OC)c1OC [Picropodophyllin (PPP)] | 0.78
11 | Cn1cc(C2=C(c3cn(C4CCN(Cc5ccccn5)CC4)c4ccccc34)C(=O)NC2=O)c2ccccc21 | 2.44
